HT1080 IDH1KD tx – toxicity to HT-1080 IDH1 knockdown cells (counter line); 360,000 tested, 2% active; Potency, µM (series often up to 46.1 µM), for inactives: at the top dose activity, negative = toxicity, hits mostly cytotoxic; AID 686971; HT-1080 IDH1 knockdown viability, ATP luminescence, 48 h;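 also: potency is read from the fitted curve at half-maximal effect; 0% = DMSO wells and -100% = cell-free medium wells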
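In this qHTS, HT-1080 cells depleted of IDH1 are exposed for 48 h at 37 °C to compound titrations. Toxicity is scored from CellTiter-Glo luminescence, with DMSO as full viability and medium alone as none.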
DT40 TDP1 no CPT – qHTS for Inhibitors of human tyrosyl-DNA phosphodiesterase 1 (TDP1): qHTS in cells in absence of CPT; Potency, µM (doses to about 46.2 µM), for inactives: top-dose activity change, negative = growth inhibition, usual class: inhibitors; DT40 Tdp1-/- hTDP1 cells, no CPT, ATP luminescence, 48 h; AID 686978, 2013; 420,000 tested, 15% active; also: potency is read from the fitted curve at half-maximal effect; nearly all actives have a fitted effect of over 55% in size
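No-CPT arm: Tdp1-/-;hTDP1 DT40 cells (400/well) plus compounds, incubated ≥48 hr at 37 °C. Readout CellTiter-Glo luminescence.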
TDP1 cell CPT – growth inhibition of DT40 Tdp1-/-;hTDP1 cells with camptothecin (screen for TDP1 inhibitors); chicken DT40 Tdp1-/-;hTDP1 cells + 20 nM CPT, ATP luminescence, 48 h; Potency, µM (doses to about 46.2 µM), for inactives: at the top dose activity change, negative = growth inhibition, actives largely listed as inhibitors; 420,000 tested, 12% active; AID 686979; also: potency is read from the fitted curve at half-maximal effect; nearly all actives have a fitted effect of over 55% in size
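Chicken DT40 Tdp1-/- cells complemented with human TDP1, 400 cells/well, exposed to compounds plus 20 nM camptothecin for at least 48 h at 37 C; viability read as ATP content by CellTiter-Glo luminescence.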
HT1080NT lethal – kills 2HG-producing HT-1080-NT fibrosarcoma cells; 360,000 tested, 1.6% active; HT-1080-NT fibrosarcoma viability, CellTiter-Glo ATP luminescence, 48 h; Potency, µM (titrated, usually from 46.1 µM), without a hit: at the highest dose activity, negative = less viability, most hits filed as cytotoxic;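 also: NT is the 2HG producing partner of a matched IDH1 knockdown line; potency is read from the fitted curve at half-maximal effect; 0% = DMSO-treated cells and -100% = media-only wells without cells; nearly all actives have a fitted effect of over 55% in size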
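HT-1080-NT fibrosarcoma cells (2HG-overproducing), 750 cells/well in RPMI with 5% FBS, dosed after 2 h and incubated 48 h at 37C. CellTiter-Glo luminescence normalized to DMSO and no-cell wells; concentration-response curves fitted and classed.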
IL-1B inflam inh – inhibitors of inflammasome signaling (IL-1 beta secretion) | THP-1 LPS/ATP IL-1B secretion, AlphaLISA, 16 h; active compounds read low | activity change, % at 57.5 µM | 360,000 tested, 4.7% active | AID 743279; in the data active = activity change below about -50%; inconclusive = mostly about -30% to -49%
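Secreted IL-1B measured by AlphaLISA bead assay after 16 h compound exposure of THP-1 cells; compounds (final up to 57.5 uM) added 1 h before LPS (250 ng/mL) and ATP (1.25 mM) stimulation; lower signal means less secretion.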
The depositor's hits bear a star; ? = inconclusive; . = not tested or not shown; [ ] = remark or other dose. Only some compounds are listed: those with a hit (about 19% of all), similar ones and a draw of the others. Unless noted, calls follow the shape of the dose curve; as a rule, active = well fitted curve in the direction sought with a large enough effect; inconclusive = small, poorly fitted or top-dose-only effect, or another doubt; inactive = no such curve, though single readings can be large; an effect the other way counts as inactive or inconclusive. Unless noted, % is scaled to controls: 0 for no effect and ±100 for the full control effect.

SMILES	HT1080 IDH1KD tx	DT40 TDP1 no CPT	TDP1 cell CPT	HT1080NT lethal	IL-1B inflam inh
O=S1(=O)N[C@H](Cc2ccccc2)COc2cc(N3CC[C@H](O)C3)ccc21	-24%	?	?	-15%	28
C=CCOC(=O)C1=C(C)NC(SCC(=O)Nc2nccs2)=C(C#N)C1c1ccc(Cl)cc1 (centres undefined)	?	32µM*	22µM*	?	-6
O=C(O)CCCc1ccc2ccc3cccc4ccc1c2c34	-25%	6%	2%	-8%	10
CN(C)c1nc(-c2ccoc2)nc2ccccc12	.	-25%	-14%	.	.
CCCNC(=O)c1cc2c(c(-c3cccc(-c4ccccc4F)c3)n1)[C@H](CCO)N(C(=O)CC1CC1)C2	?	16µM*	16µM*	?	-12
Cc1ccc(C(=O)N2CCCCC2)cc1S(=O)(=O)N1CCCC1	7%	11%	19%	0%	11
O=C(CC1C[C@H](C(=O)N2CCOCC2)[C@@]2(CCC3CCCC3)c3[nH]c4ccccc4c3CCN2C1=O)NCc1cccc(C(F)(F)F)c1 (some centres undefined)	10%	?	23µM*	16%	3
Cc1cc(C)cc(C(O)c2ncc(-c3ccccc3Cl)[nH]2)c1 (centres undefined)	21µM*	?	?	?	0
COc1cccc2sc3cc(C#Cc4ccccn4)ccc3c(=O)c12	-24%	16µM*	18µM*	-13%	?
COC(C(=O)NNC(=O)CCc1ccccc1)c1ccccc1 (centres undefined)	10%	12%	5%	12%	41
Cc1nc(C)c(C(=O)N/N=C/c2ccco2)s1	21%	?	34%	12%	-8
Cc1ccc(NC(=S)N(CCN(C)C)Cc2cc3cc(C)cc(C)c3[nH]c2=O)cc1	-12%	4.6µM*	?	-10%	-53*
CCOC(=O)c1ccc2nc(C(F)(F)F)[nH]c(=O)c2c1	-2%	7.3µM*	16µM*	-1%	0
COc1cc(OC)cc(OCC(O)Cn2ccnc2)c1 (centres undefined)	0%	-4%	7%	15%	8
COc1ccc(C(=O)NNC(=O)C(=O)NC2CCCCC2)cc1	-4%	?	-19%	-25%	-5
COc1ccc(-c2cc([C@H]3[C@H]4C=CC[C@@H](C)[C@@H]4C(=O)N3Cc3ccccc3)ccc2F)cc1	?	15µM*	13µM*	?	10
N/C(=N\OC(=O)CCC1CCCC1)c1ccccn1	3%	-6%	-14%	0%	-7
CC(=O)Oc1ccc(C2(C)CC(C)(C)NC(=S)N2C)c(OC(C)=O)c1 (centres undefined)	-11%	3%	-9%	2%	0
COCCNc1c2c(nc3ccccc13)CCC2	-1%	?	-20%	9%	-14
Cc1cc(C(=O)CSc2nnc(Nc3ccccc3)s2)c(C)n1CC1CCCO1 (centres undefined)	-5%	?	12µM*	0%	?
Cc1cccc(OC(C)C(=O)Nc2nonc2-c2ccc(Br)cc2)c1C (centres undefined)	.	16µM*	26µM*	.	.
CCc1ccc(C2=NN(C(C)=O)C(c3ccco3)C2)cc1 (centres undefined)	-3%	16µM*	?	-3%	-5
CC(/C=C/c1ccccc1)=N\NC(=S)NC(C)C	0%	10µM*	10µM*	-6%	-10
O=C(c1nc2ncccn2n1)N1CCOc2ccc(C(O)C(c3ccccc3)c3ccccc3)cc2C1 (centres undefined)	.	-46%	?	.	.
COc1cc(C(=O)Oc2ccccc2/C=N/NC(=O)c2ccc(Cl)cc2Cl)cc(OC)c1OC	?	0.92µM*	0.65µM*	?	79
SMILES	HT1080 IDH1KD tx	DT40 TDP1 no CPT	TDP1 cell CPT	HT1080NT lethal	IL-1B inflam inh
O=C(CSc1nc(-c2ccccc2)no1)N1CCN(c2ccc(F)cc2)CC1	.	-22%	-23%	.	.
CCn1c(CNC(=O)c2cccs2)n[nH]c1=S	1%	10%	15%	10%	16
COc1ccccc1NC(=S)N1CCNC(=O)C1CC(=O)Nc1cccc(C)c1 (centres undefined)	-3%	17%	5%	-11%	-14
Cc1nn(-c2ccc3nnc(C)n3n2)c(C)c1CCC(=O)Nc1ccc(OC(F)(F)F)cc1	.	23µM*	12µM*	.	.
COc1ccc(N2CCN(C(=O)Cc3ccc(Cl)cc3)CC2)cc1	0%	?	-19%	-7%	-15
CCCC(=O)Oc1c(S(=O)(=O)c2ccc(C)cc2)c(C)nn1C(C)(C)C	-30%	8%	-5%	?	23
CCCC[C@@H]1C=C(C(=O)O)[C@H](c2ccc(Br)cc2)N1S(=O)(=O)c1ccc(C)cc1	-6%	0%	13%	-3%	0
O=C(NC1CCCCC1)c1ccc(Cn2c(SCc3ccccc3F)nc3cccnc32)cc1	.	16µM*	?	.	.
CC(=O)NC(c1ccccc1)c1nc(-c2cccs2)cs1 (centres undefined)	-4%	?	-20%	7%	-17
CCOc1ccc(CNC(=O)c2cc3c(=O)n(Cc4cccs4)ccc3nc2C)cc1	.	?	9.2µM*	.	.
CC(NC(=O)c1cccs1)C(c1cccs1)N1CCN(c2ccccc2)CC1 (centres undefined)	-3%	-17%	-24%	-11%	-12
O=C(c1csnn1)N1CCC2(CCCN(c3ccncc3)C2)CC1	.	?	2%	.	.
COCCCNC(=O)c1c(N)n(/N=C/c2cccnc2)c2nc3ccccc3nc12	16%	6.5µM*	?	8%	?
NC(=S)N/N=C/c1ncc(C(F)(F)F)cc1Cl	5.2µM*	0.52µM*	0.41µM*	10µM*	-103*
COc1ccc(/C=N/NC(=O)c2[nH]c3ccc(Br)cc3c2-c2ccccc2)c(C(=O)O)c1OC	23µM*	-12%	-5%	23µM*	30
COc1ccc(C(=O)Nc2sc(C)c(-c3ccccc3)c2C#N)cc1OC	?	21µM*	?	-14%	-19
O=C(/C=C/c1cccc(O)c1)c1cccnc1	?	23µM*	8.2µM*	?	-6
CC(C)[C@H](NC(=O)N1CC(=O)Nc2ccccc21)C(=O)N[C@H](Cc1ccccc1)C(=O)O	11%	-6%	1%	8%	9
CN(C)c1ccc(-c2nc3ccccc3n2C)cc1	11µM*	13µM*	13µM*	?	-66*
Cc1ccc(OCc2cc(C(=O)NCc3cc(F)ccc3C)no2)cn1	-7%	?	16µM*	-14%	-2
O=C(NCCn1cc(SCc2ccc(F)cc2)c2ccccc21)c1ccccc1F	?	16µM*	?	?	?
CCN(c1ccccc1)c1nc(Cl)nc2c1cnn2C	-1%	13µM*	?	-3%	-11
CCOc1ccc(-n2nc3ccc(NC(=O)c4ccc(-c5cccc(Cl)c5)o4)cc3n2)cc1	.	-13%	0%	.	.
Cc1ccc(-n2ncc(C(=O)Nc3cc(Cl)cc(Cl)c3)c2C2CCNCC2)cc1C	21µM*	?	?	?	-19
